Bioassay records from PubChem.
Compounds with a hit are over-represented: about 2.8% of the library has one in this group of screens.
POLH inh = blocks human DNA polymerase eta activity; Q9Y253; recombinant Pol eta, fluorescent DNA replication assay; Potency, µM (titrated, usually from 114 µM), for the others: at the highest dose activity change, negative = inhibition, most hits filed as inhibitors; hit rate 1.2% among 390,000; AID 588591; note: potency is the fitted concentration of half-maximal effect; % is set by controls: 0 for no effect and ±100 for the full control effect
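Pol eta (10 nM) was preincubated with compounds for 15 min at room temperature, after which fluorescent replication substrate (50 nM final) was added to start the reaction. Fluorescence was read kinetically at 0 and 10 min.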
Pol kappa inh = inhibitors of human DNA polymerase kappa; Q9UBT6; purified Pol kappa, fluorescent DNA synthesis assay, 10 min; Potency, µM (titrated, usually from 107 µM), for inactives: at the top dose activity, negative = inhibition, actives largely listed as inhibitors; hit rate 0.53% among 400,000; AID 588579; note: potency is the fitted concentration of half-maximal effect; % is set by controls: 0 for no effect and ±100 for the full control effect
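Readout: fluorescence, taken kinetically at 0 and 10 min. Conditions: 10 nM Pol kappa, 15 min RT compound preincubation, 50 nM substrate final. Controls: enzyme-free buffer wells.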
Pol beta inh = inhibitors of human DNA polymerase beta | P06746 | Pol beta primer extension/strand displacement, fluorescence kinetic | Potency, µM (top dose mostly 114 µM), for inactives: at the top dose activity change, negative = inhibition, actives largely listed as inhibitors | hit rate 1.3% among 340,000; note: potency is the fitted concentration of half-maximal effect; % is set by controls: 0 for no effect and ±100 for the full control effect
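Pol beta (10 nM) was preincubated with compound for 15 min at room temperature. The reaction was then started with 50 nM substrate and read immediately and after a further 10 min at room temperature.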
PI5P4Ka inh = inhibitors of human PI5P4K alpha; PI5P4Kalpha enzyme, ADP-Glo luminescence, 60 min; stronger effect = lower value; max response, %; hit rate 1.2% among 330,000; AID 652105; active = max response of -50% or lower; inconclusive = between -30% and -50%; inactive = -30% or higher; note: value at the top dose of about 77 µM; % is set by controls: 0 for no effect and ±100 for the full control effect
Target sequence (P48426 whole entry, looked up): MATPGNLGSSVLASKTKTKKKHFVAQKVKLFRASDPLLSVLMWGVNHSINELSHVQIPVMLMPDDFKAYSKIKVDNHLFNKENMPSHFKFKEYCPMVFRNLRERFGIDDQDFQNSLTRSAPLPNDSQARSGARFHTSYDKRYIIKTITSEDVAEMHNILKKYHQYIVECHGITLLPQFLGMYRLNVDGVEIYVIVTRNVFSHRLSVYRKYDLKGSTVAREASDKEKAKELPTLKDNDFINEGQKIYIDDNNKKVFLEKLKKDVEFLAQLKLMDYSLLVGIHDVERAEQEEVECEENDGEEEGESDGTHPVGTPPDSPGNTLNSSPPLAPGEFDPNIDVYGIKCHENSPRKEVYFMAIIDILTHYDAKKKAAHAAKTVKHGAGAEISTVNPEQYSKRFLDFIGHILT
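Reactions run in 0.038 M HEPES pH 7.4, 0.28 mM EGTA, 0.1% CHAPS and 5% DMSO, with PI5P4Kalpha, substrate, compound and 5 microM ATP final, one hour at room temperature. Readout is ADP-Glo luminescence.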
WRN helicase inh = blocks human WRN helicase | Q14191 | WRN helicase unwinding, fluorescent forked duplex, kinetic | Potency, µM (doses to about 114 µM), without a hit: at the highest dose activity change, negative = inhibition, actives largely listed as inhibitors | hit rate 0.46% among 360,000; note: potency is the fitted concentration of half-maximal effect; % is set by controls: 0 for no effect and ±100 for the full control effect; nearly all actives have a fitted effect of over 55% in size
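Fluorescence dequenching readout, ex 525 nm/em 598 nm, kinetic mode: forked duplex DNA (100 nM final) with adjacent fluorophore and quencher unwound by WRN (20 nM final) with 2 mM ATP. Compound preincubation 15 min, room temperature.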
Pol iota inh = inhibitors of human DNA polymerase iota | Q9UNA4 | Pol iota fluorescent replication assay, 10 min | Potency, µM (highest dose often 115 µM), for inactives: at the top dose activity, negative = inhibition, most hits filed as inhibitors | hit rate 1% among 390,000; note: potency is the fitted concentration of half-maximal effect
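Fluorescent replication assay read twice, at 0 min and 10 min after adding 50 nM (final) substrate. Enzyme (10 nM) and compounds were first incubated 15 min at room temperature; enzyme-free buffer wells were negative controls.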
* marks the source's active call; other numbers are inactive results; u = inconclusive; x = not tested or not shown; [ ] = another dose, or the depositor's remark. Unless noted, calls come from the whole dose curve; as a rule, active = well fitted curve in the direction sought with a large enough effect; inconclusive = small, poorly fitted or top-dose-only effect, or another doubt; inactive = no such curve, though single readings can be large; an effect the other way counts as inactive or inconclusive.

SMILES | POLH inh | Pol kappa inh | Pol beta inh | PI5P4Ka inh | WRN helicase inh | Pol iota inh
CC(=O)c1ccc(CCCCCCCCCC(=O)O)s1 | u | 7% | 10% | 0 | -14% | -15%
CC1=CC(=O)C(Sc2ccc(C)cc2)=CC1=O | -2% | x | x | -71* | 4% | x
N#Cc1ccccc1NC(=S)NC(=O)c1cccs1 | -1% | -3% | 9% | -56* | -8% | 6%
CCc1cccc(NC(=O)c2cc3c(=O)[nH]c4ccccc4c3n2C)c1 | 4% | -14% | -10% | x | x | -11%
O=C1C=CC(=O)C(C2=C3C(=O)N(CCc4ccccc4)CC(=O)N3CCC2)=C1 | -13% | -23% | 2% | -72* | 40µM* | u
COc1cccc(NC(=O)/C(C#N)=C\c2cn(Cc3ccc(C)cc3)c3ccccc23)c1 | -13% | 7% | 1% | x | x | 29%
Cc1ccc(S(=O)(=O)c2c(N)n(CCCN(C)C)c3nc4ccccc4nc23)cc1 | -14% | -7% | 0% | -1 | -4% | -3%
Cc1ccc(Cn2c(=N)c(C(=O)NCc3ccco3)cc3c(=O)n4ccccc4nc32)cc1 | 8.9µM* | u | 7.9µM* | -16 | -27% | 4µM*
COC(=O)C1CCN(CC(=O)Nc2sc3c(c2C#N)CCC3)CC1 | u | -1% | 40µM* | -13 | -26% | -35%
CC(C)OC(=O)c1c2c(n3ccccc13)C(=O)c1ccccc1C2=O | u | -3% | -5% | 0 | 89µM* | 75%
CCOC(=O)c1cnn(-c2ccccc2)c1-c1ccncc1 | -5% | -5% | 49% | -1 | 1%[57.1 µM] | 4%
C[n+]1ccc(/C=C/c2ccc(C=S)cc2)c2ccccc21 | x | -23% | x | x | x | 89µM*
Cc1cccc(NC(=O)Cn2c(=O)c3cccn3c3ccccc32)c1C | -12% | -7% | -27% | x | x | -4%
CCOc1cc(/C=C2/C(=O)N(c3ccccc3)N=C2C)ccc1OC(=O)c1cccs1 | -10% | -4% | 16% | x | -28%[11.6 µM] | 0.35µM*
O=c1c2ccc([N+](=O)[O-])cc2ncn1CCOc1ccccc1 | -18% | u | 6% | 9 | -2%[11.6 µM] | 89µM*
COC(=O)Cc1[nH]nc2c1C(c1ccc(O)c(OC)c1)C(C#N)=C(N)O2 (centres undefined) | 45µM* | -32% | -2% | -6 | -21%[57.1 µM] | 8.9µM*
COc1ccc2nnc(-c3ccccc3)n2n1 | -2% | -19% | -1% | x | -15%[11.6 µM] | 89µM*
CCC(CO)Oc1cc(NC(=O)c2ccc(N)cc2)c2ncn(C(C)C)c2c1 (centres undefined) | 89µM* | 3% | x | -6 | -33% | u
Cc1ccc2c(c1)-c1ccccc1S(=O)(=O)N2 | -7% | 1% | 7% | 5 | -3% | 14%
CC1(C)CC(=O)C2=C(C1)OC(N)=C(C#N)C2c1cc2c(cc1[N+](=O)[O-])OCO2 (centres undefined) | u | -31% | -16% | -80* | u | u
CCOC1=C/C(=C/c2c(N)n3oc(C)cc3nc2=O)C=CC1=O | x | x | 13% | x | x | x
Cn1c(=O)c2c(n3ncnc13)NC(=O)CC2c1cccc(F)c1 (centres undefined) | 4% | -10% | -2% | x | x | -2%
O=C1C=CC(=Nc2cccc3c2C(=O)c2ccccc2-3)O1 | -25% | -18% | x | -6 | -17% | 22%
CCCCn1c2ccccc2c2nnc(SCC(=O)Nc3ccc(NC(C)=O)cc3)nc21 | -5% | -1% | 14µM* | x | x | -11%
O=C(N/N=C/c1ccc([N+](=O)[O-])o1)c1cc(-c2ccncc2)nc2ccccc12 | 89µM* | u | u | x | -11%[57.1 µM] | u
SMILES | POLH inh | Pol kappa inh | Pol beta inh | PI5P4Ka inh | WRN helicase inh | Pol iota inh
Fc1ccc(/C=C/c2nccc3ccccc23)cc1 | x | -37% | x | x | x | -5%
N#Cc1ccc(-c2cccnc2)nc1SCC(=O)Nc1sc2c(c1C#N)CCC2 | 79µM* | 79µM* | u | x | -1%[11.6 µM] | 14µM*
COc1cccc(NC(=O)Cn2cc(C(=O)c3ccc(F)cc3)c(=O)c3cc(OC)ccc32)c1 | -4% | 6% | 40% | x | x | 25%
Cc1ccc2c(C(=O)CNc3nc(C)c(C)s3)c(C)[nH]c2c1 | x | -14% | x | x | x | 1%
O=c1c(O[C@@H]2O[C@H](CO)[C@@H](O)[C@H](O)[C@H]2O)c(-c2ccc(O)cc2)oc2cc(O)cc(O)c12 | 4% | -25% | x | 1 | -8% | u
CCOC(=O)c1c(NC(=O)c2nc(S(C)(=O)=O)ncc2Cl)sc(C(C)=O)c1C | 79µM* | 4% | -2% | x | x | 2%
Cc1ccc(C(=O)NCc2ccccn2)cc1S(=O)(=O)N1CCOCC1 | -24% | -3% | x | 7 | 2% | 20%
O=[N+]([O-])c1cccc(CNC2CCCCCC2)c1 | -11% | 0% | 28µM* | -8 | 10% | 122%
CCOC(=O)CCCCCC(=O)Nc1ccc2c(c1)C(=O)N([C@H](C)CO)C[C@H](C)[C@H](CN(C)C(=O)C1CCCCC1)OCCCC[C@@H](C)O2 | -10% | x | x | 2 | -3% | x
COc1ccc(CCNC(=O)CSc2ccsc2[N+](=O)[O-])c(OC)c1 | 45µM* | -32% | u | -57* | -7%[11.6 µM] | u
O=C(CN(C(=O)c1csnn1)c1ccc(F)c(Cl)c1)NCc1ccc2c(c1)OCO2 | -14% | 1% | -8% | -12 | -31% | 26%
COc1ccccc1N(CC(=O)N1CCN(Cc2ccccc2)CC1)S(=O)(=O)c1ccccc1 | -21% | x | x | 3 | 7% | x
C#CCOCCOCCOCCNc1nc(N2CCN(C(=O)CCCCCCCCCCNC(=O)Cn3cc(CCCCCN)nn3)CC2)nc(N2CCN(C(=O)CCCCCCCCCCNC(=O)[C@H]([C@@H](C)CC)n3cc(CCCCN=C(N)N)nn3)CC2)n1 | 79µM* | 19% | x | -72* | 32µM* | u
CCOC(=O)c1cc(-c2ccco2)nc2c1c(C)nn2-c1ccccc1 | u | -6% | 45µM* | -27 | -14% | 15%
C(=C\c1ccco1)/c1ccc2ccccc2n1 | -21% | u | 10µM* | -30 | -10% | u
COc1ccccc1N1CCN(C(=O)CN(c2ccccc2OC)S(=O)(=O)c2ccccc2)CC1 | -4% | 1% | 16% | -6 | 5% | 6%
C=CCn1c(=O)c(CCC(=O)Nc2ccc(N3CCOCC3)cc2)nc2cc(C(F)(F)F)ccc21 | 79µM* | u | 6% | -53* | 0%[11.6 µM] | u
NC(=O)C1CCN(C2=C(NS(=O)(=O)c3ccccc3)C(=O)c3ccccc3C2=O)CC1 | 2% | -9% | 9% | 0 | 4% | 29%
CC(C)(C)NC(=O)C1CCN(C(=O)c2ccco2)CC1 | -14% | -8% | 89% | 2 | 17% | -19%
CCOC(=O)COc1ccccc1/C=C\[N+](=O)[O-] | -13% | -8% | -1% | -8 | 32µM* | -22%
CC(C)NC(=O)c1ccc2c(c1)N(CC(=O)N1CCCCC1)C(=O)C(C)(C)O2 | -16% | 2% | -2% | 4 | 7% | u
COc1ccc(C(=O)N2CCC3(CC2)NCCc2[nH]cnc23)cc1OC | -20% | -12% | 3% | 4 | 2% | 34%
